# Laboratory results taken from PubChem BioAssay (NCATS).
# Several values for one entry are separate records, joined by “and”; a condition that tells them apart may be missing. Identical values can stand only once. Records with an inconclusive call do not appear. A call without a number means that no potency is given here. A number with no mark means an inactive call. Activity calls are given as the source filed them. Calls follow the shape of the dose curve; as a rule, active = well fitted inhibition curve with a large enough effect; inconclusive = small, poorly fitted or top-dose-only effect; inactive = flat fitted curve, though single readings scatter.
# Experiments:
# CRL-7250 [1] = assay: Cytotoxic Profiling of Annotated Libraries Using Quantitative High-Throughput Screening (AID 1296008); conditions: Five cell lines viability, CellTiter-Glo ATP luminescence, 48-72 h; max response: hits give low values
# Outline: (§1)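 Compounds were pin-transferred onto cells and incubated 48 or 72 hr at 37 degree Celsius, 95% humidity. CellTiter-Glo was added, plates sat 10 min at room temperature, then ATP-coupled luminescence was imaged as the viability read-out.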
# HEK293 = assay: as above; conditions: Five cell lines viability, CellTiter-Glo ATP luminescence, 48-72 h; max response: hits give low values
# Outline: as §1
# HaCat [2] = assay: as above; conditions: Five cell lines viability, CellTiter-Glo ATP luminescence, 48-72 h; max response: hits give low values
# Outline: as §1
# KB-3-1 = assay: as above; conditions: Five cell lines viability, CellTiter-Glo ATP luminescence, 48-72 h; max response: hits give low values
# Outline: as §1
# NIH3T3 = assay: as above; conditions: Five cell lines viability, CellTiter-Glo ATP luminescence, 48-72 h; max response: hits give low values
# Outline: as §1
# MCC-13 = assay: qHTS assay to identify novel small-molecules to repurpose for Merkel cell carcinoma treatment (AID 1296009); conditions: MCC and control cell lines, CellTiter-Glo viability, 72 h; series mostly up to 46 µM
# Outline: (§2)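 Viability readout: ATP luminescence (CellTiter-Glo) after 72 hr drug exposure at 37 degree celsius. Dose-response format was 8 points for NPC and 11 points for MIPE; data normalized to in-plate controls.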
# MCC-26 = assay: as above; conditions: MCC and control cell lines, CellTiter-Glo viability, 72 h; series mostly up to 46 µM
# Outline: as §2
# MKL-1 = assay: as above; conditions: MCC and control cell lines, CellTiter-Glo viability, 72 h; series mostly up to 46 µM
# Outline: as §2
# MKL-2 = assay: as above; conditions: MCC and control cell lines, CellTiter-Glo viability, 72 h; series mostly up to 46 µM
# Outline: as §2
# CRL-7250 [3] = assay: as above; conditions: MCC and control cell lines, CellTiter-Glo viability, 72 h; at 44.8 µM (top of the series) unless noted
# Outline: as §2
# HACAT [4] = assay: as above; conditions: MCC and control cell lines, CellTiter-Glo viability, 72 h
# Outline: as §2
# PC15 = assay: qHTS profiling for inhibitors of Plasmodium falciparum proliferation (AID 504749); also: potency is read from the fitted curve at half-maximal effect; conditions: P. falciparum in erythrocytes, SYBR Green DNA, 72 h; series mostly up to 28.7 µM
# Outline: (§3)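 Quantitative HTS: compounds pinned into medium, infected erythrocytes added (0.3% parasitemia, 2.5% hematocrit), 72 h culture at 37 C under 5% CO2. Saponin/Triton lysis with SYBR Green I, overnight RT, then fluorescence read.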
# PC26 = assay: as above; conditions: P. falciparum in erythrocytes, SYBR Green DNA, 72 h; series mostly up to 28.7 µM
# Outline: as §3
# PC49 = assay: as above; conditions: P. falciparum in erythrocytes, SYBR Green DNA, 72 h; series mostly up to 28.7 µM
# Outline: as §3
# SC27B = assay: as above; conditions: P. falciparum in erythrocytes, SYBR Green DNA, 72 h; series mostly up to 28.7 µM
# Outline: as §3
# TAB109 = assay: as above; conditions: P. falciparum in erythrocytes, SYBR Green DNA, 72 h; series mostly up to 28.7 µM
# Outline: as §3
# TAB113 = assay: as above; conditions: P. falciparum in erythrocytes, SYBR Green DNA, 72 h; series mostly up to 28.7 µM
# Outline: as §3
# TAB165 = assay: as above; conditions: P. falciparum in erythrocytes, SYBR Green DNA, 72 h; series mostly up to 28.7 µM
# Outline: as §3
# HEK293T = assay: qHTS assay to identify novel small-molecules to repurpose for Merkel cell carcinoma treatment (AID 1296009); conditions: MCC and control cell lines, CellTiter-Glo viability, 72 h; at 44.8 µM (top of the series) unless noted
# Outline: as §2
# W2 = assay: qHTS profiling for inhibitors of Plasmodium falciparum proliferation (AID 504749); also: potency is read from the fitted curve at half-maximal effect; conditions: P. falciparum in erythrocytes, SYBR Green DNA, 72 h; series mostly up to 28.7 µM
# Outline: as §3
# [5] = at 44.8 µM (top of the series) unless noted
# Also: nearly all actives have a fitted effect of over 60% in size.
smiles,measurement,setting,value
C[C@H](N)C(=O)c1ccccc1,max response,CRL-7250 [1],-38.6%
same,max response,HEK293,-0.637%
same,max response,HaCat [2],-26.7%
same,max response,KB-3-1,-7.79% and 0.534%
same,max response,NIH3T3,-1.01%
same,outcome,MCC-13,inactive
same,Potency,MCC-26,inactive
same,Potency,MKL-1,inactive
same,Potency,MKL-2,inactive
CC(C)N(CCC(C(N)=O)(c1ccccc1)c1ccccn1)C(C)C (stereo unspecified),max response,CRL-7250 [1],-4.51%
same,outcome,CRL-7250 [1],inactive
same,max response,HaCat [2],-27.6%
same,outcome,HaCat [2],inactive
same,max response,KB-3-1,-6.29% and -10.8%
same,max response,NIH3T3,-23.6% and -1.68%
same,outcome,CRL-7250 [3],inactive
same,outcome,HACAT [4]; [5],inactive
same,outcome,MCC-13,inactive
same,Potency,MCC-26,inactive
same,Potency,MKL-1,inactive
same,Potency,MKL-2,inactive
CCCCCCCCCC(=O)O[C@H]1CC[C@H]2[C@@H]3CCC4=CC(=O)CC[C@@H]4[C@H]3CC[C@]12C,Potency,PC15,inactive
same,Potency,PC26,inactive
same,Potency,PC49,inactive
same,Potency,SC27B,inactive
same,Potency,TAB109,inactive
same,Potency,TAB113,inactive
same,Potency,TAB165,inactive
same,outcome,CRL-7250 [1],inactive
same,max response,HEK293,-2.03%
same,max response,HaCat [2],4.55%
same,max response,KB-3-1,-10.4%
same,max response,NIH3T3,-3.4%
same,outcome,CRL-7250 [3],inactive
same,outcome,MCC-13,inactive
same,Potency,MKL-1,inactive
same,Potency,MKL-2,inactive
CCN[C@@H](C)Cc1cccc(C(F)(F)F)c1,max response,CRL-7250 [1],-0.0811%
same,max response,HEK293,3.69%
same,outcome,HaCat [2],inactive
same,max response,KB-3-1,-9.47%
same,max response,NIH3T3,2.4%
same,outcome,HACAT [4]; [5],inactive
same,outcome,MCC-13,inactive
same,Potency,MCC-26,inactive
same,Potency,MKL-1,inactive
same,Potency,MKL-2,inactive
CC(NC(C)(C)C)C(=O)c1cccc(Cl)c1 (stereo unspecified),max response,CRL-7250 [1],-10.7%
same,outcome,CRL-7250 [1],inactive
same,max response,HaCat [2],-7.82%
same,outcome,HaCat [2],inactive
same,max response,KB-3-1,-3.99% and 2.03% and 8.68%
same,max response,NIH3T3,-22.3% and 1.31%
same,outcome,NIH3T3,inactive
same,outcome,CRL-7250 [3],inactive
same,outcome,HACAT [4]; [5],inactive
same,outcome,HEK293T,inactive
same,outcome,MCC-13,inactive
same,Potency,MKL-1,inactive
same,Potency,MKL-2,inactive
COc1cc(CCN)cc(OC)c1OC,max response,CRL-7250 [1],-14.6%
same,max response,HEK293,-9.62%
same,max response,HaCat [2],-15.9%
same,max response,KB-3-1,2.38%
same,max response,NIH3T3,-22.5%
same,outcome,MCC-13,inactive
same,Potency,MCC-26,inactive
same,Potency,MKL-1,inactive
Oc1ccc(Cl)cc1,Potency,PC15,inactive
same,Potency,PC26,inactive
same,Potency,PC49,inactive
same,Potency,SC27B,inactive
same,Potency,TAB109,inactive
same,Potency,TAB113,inactive
same,Potency,TAB165,inactive
same,Potency,W2,inactive
same,max response,CRL-7250 [1],-6.01%
same,outcome,HEK293,inactive
same,outcome,HaCat [2],inactive
same,max response,KB-3-1,-9.29%
same,max response,NIH3T3,0.545%
same,outcome,HACAT [4]; [5],inactive
same,outcome,HEK293T,inactive
same,outcome,MCC-13,inactive
same,Potency,MCC-26,inactive
same,Potency,MKL-1,inactive
same,Potency,MKL-2,inactive
C=CCN1C[C@H](C)N([C@H](c2ccc(C(=O)N(CC)CC)cc2)c2cccc(OC)c2)C[C@H]1C,Potency,SC27B,inactive
same,Potency,W2,15.1 µM (active)
same,max response,CRL-7250 [1],0.0318%
same,outcome,CRL-7250 [1],inactive
same,max response,HEK293,-3.98% and -24.1%
same,outcome,HaCat [2],inactive
same,max response,KB-3-1,2.69%
same,outcome,KB-3-1,inactive
same,max response,NIH3T3,-0.106% and 4.66%
same,outcome,CRL-7250 [3],inactive
same,outcome,HACAT [4]; at 9.27 µM (top of the series),inactive
same,outcome,HACAT [4]; at 44.8 µM (top of the series),inactive
same,outcome,MCC-13,inactive
same,Potency,MCC-26,inactive
same,Potency,MKL-1,inactive
same,Potency,MKL-2,inactive
C=CCC1([C@H](C)CCC)C(=O)NC(=O)NC1=O,max response,CRL-7250 [1],1.74%
same,max response,HEK293,1.82%
same,max response,HaCat [2],-2.25%
same,max response,KB-3-1,-1.57%
same,max response,NIH3T3,-4.37%
same,outcome,MCC-13,inactive
same,Potency,MCC-26,inactive
same,Potency,MKL-1,inactive
same,Potency,MKL-2,inactive
NCCc1ccc(O)cc1,Potency,PC15,inactive
same,Potency,PC26,inactive
same,Potency,PC49,inactive
same,Potency,SC27B,inactive
same,Potency,TAB109,inactive
same,Potency,TAB113,inactive
same,Potency,TAB165,inactive
same,Potency,W2,inactive
same,max response,CRL-7250 [1],-9.28%
same,outcome,HEK293,inactive
same,max response,HaCat [2],1.28%
same,max response,KB-3-1,-7.48%
same,outcome,NIH3T3,inactive
same,outcome,HEK293T,inactive
same,outcome,MCC-13,inactive
same,Potency,MCC-26,inactive
same,Potency,MKL-1,inactive
CN1CC[C@]23c4c5ccc(O)c4O[C@H]2[C@@H](O)CC[C@H]3[C@H]1C5,outcome,CRL-7250 [1],inactive
same,max response,HEK293,-12.9%
same,outcome,HaCat [2],inactive
same,max response,KB-3-1,-2.83%
same,max response,NIH3T3,0.466%
same,outcome,CRL-7250 [3],inactive [at 92 µM]
same,outcome,HACAT [4]; [5],inactive [at 92 µM]
same,outcome,MCC-13,inactive
same,Potency,MCC-26,inactive
same,Potency,MKL-1,inactive
same,Potency,MKL-2,inactive
CCC1(c2ccccc2)C(=O)N(COC)C(=O)N(COC)C1=O,Potency,PC15,inactive
same,Potency,PC26,inactive
same,Potency,PC49,inactive
same,Potency,SC27B,inactive
same,Potency,TAB113,inactive
same,Potency,TAB165,inactive
same,Potency,W2,inactive
same,max response,CRL-7250 [1],-1.83%
same,max response,HEK293,3.09%
same,max response,HaCat [2],3.73%
same,max response,KB-3-1,-3.81%
same,outcome,NIH3T3,inactive
same,outcome,MCC-13,inactive
same,Potency,MCC-26,inactive
same,Potency,MKL-1,inactive
same,Potency,MKL-2,inactive
CC1(C)C(C=C(Cl)Cl)C1C(=O)OC(C#N)c1cccc(Oc2ccccc2)c1 (stereo unspecified),max response,CRL-7250 [1],2.32%
same,max response,HEK293,2.42%
same,outcome,HaCat [2],inactive
same,max response,KB-3-1,2.32%
same,outcome,NIH3T3,inactive
same,outcome,HACAT [4]; [5],inactive
same,outcome,MCC-13,inactive
same,Potency,MCC-26,inactive
same,Potency,MKL-1,inactive
same,Potency,MKL-2,inactive
O=C1c2ccccc2C(=O)C1C(=O)C(c1ccccc1)c1ccccc1,Potency,PC15,inactive
same,Potency,PC26,inactive
same,Potency,PC49,inactive
same,Potency,SC27B,inactive
same,Potency,TAB113,inactive
same,Potency,TAB165,inactive
same,max response,CRL-7250 [1],3.94%
same,outcome,HEK293,inactive
same,outcome,HaCat [2],inactive
same,max response,KB-3-1,-7.07%
same,max response,NIH3T3,-11%
same,outcome,HACAT [4]; [5],inactive
same,outcome,HEK293T,inactive
same,outcome,MCC-13,inactive
same,Potency,MCC-26,inactive
